Measured values taken from PubChem BioAssay AID493011 (Sanford-Burnham Center for Chemical Genomics, 2011).
The whole screen tested about 330,000 compounds, of which about 1,400 (0.42%) were called active. The sample holds actives, similar compounds and a random draw of the others, so the mix is not that of the screen.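 Rule for the calls: active = at least 40% inhibition at 20 µM here, with at most 30% in a related deaminase screen; inactive = the rest.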

target: DNA dC->dU-editing enzyme APOBEC-3A (Homo sapiens) (UniProt P31941); experiment: APOBEC3A ssDNA deaminase inhibitors, primary screen, selectivity assay for APOBEC3G inhibitor project, biochemical, FAM/TAMRA oligo cleavage fluorescence (AID 493011); details: recombinant A3A, FAM/TAMRA ssDNA deamination fluorescence; at 20 µM; stronger effect = higher value;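 note: plate controls were A3A with DMSO for no effect and wells lacking A3A enzyme for full effect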
Sequence (P31941 whole entry, looked up): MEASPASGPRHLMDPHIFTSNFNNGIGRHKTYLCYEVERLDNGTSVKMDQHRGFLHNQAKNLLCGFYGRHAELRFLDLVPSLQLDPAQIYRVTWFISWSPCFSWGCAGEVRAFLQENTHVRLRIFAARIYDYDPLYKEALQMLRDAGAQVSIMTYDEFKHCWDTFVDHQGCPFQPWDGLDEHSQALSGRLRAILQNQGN

Row | SMILES | inhibition
1 | Cc1cc(C)cc(Oc2c(C(F)(F)F)oc3cc(OCC(=O)O)ccc3c2=O)c1 | 9.37% (inactive)
2 | Cc1ccc(NC(=O)COc2ccc(/C=C3/NC(=O)NC3=O)cc2)cc1 | -0.201% (inactive)
3 | O=C(CSc1nccc(=O)[nH]1)Nc1ccc(N2CCOCC2)c(Cl)c1 | 50% (active)
4 | Cc1ccc(NC(=O)CN(C)C(=O)COC(=O)C(C)(C)Oc2ccc(Cl)cc2)cc1 | 1.01% (inactive)
5 | COc1ccccc1-c1noc(CSc2nc(C)cc(=O)[nH]2)n1 | 53.2% (active)
6 | Cc1cccc(CCNS(=O)(=O)c2ccc(S(=O)(=O)NC3CCCC3)cc2)c1 | -4.37% (inactive)
7 | CCCc1nnc(SCC(=O)Nc2ccc(C(=O)OCC)cc2)o1 | -2.03% (inactive)
8 | COc1ccc(-c2noc(CCC(=O)N3CCN(c4cccc(C)c4)CC3)n2)cc1 | 3.55% (inactive)
9 | CCN(CC(=O)Nc1cc(Cl)ccc1C)C(=O)Cn1c(=O)cnc2ccccc21 | 10.7% (inactive)
10 | CC(=O)c1sc2nc(SCC(=O)N3CCCCC3)[nH]c(=O)c2c1C | 2.37% (inactive)
11 | CCCc1nnc(SCC(=O)N2C(C)CCCC2C)n1CC (stereo not given) | 0.831% (inactive)
12 | COc1ccc2[nH]c(C)c(CCN(Cc3cccs3)C(=S)Nc3ccccc3OC)c2c1 | -5.52% (inactive)
13 | CCc1ccc(OCC(O)CN2CCN(CCO)CC2)cc1 (stereo not given) | -7.28% (inactive)
14 | O=C(NCCCNCc1ccccc1)c1ccc(/C=N/O)nc1 | 0.078% (inactive)
15 | CC(=O)Nc1ccc(NC(=O)C2CCCN(S(=O)(=O)c3ccc(Cl)cc3)C2)cc1 (stereo not given) | 94.5% (active)
16 | CC(C)(C)NC(=O)c1ccc(Cn2cc(C(F)(F)F)ccc2=O)cc1 | -2.36% (inactive)
17 | CC(=O)c1ccc(NC(=S)N(Cc2ccccc2)C(C)C2CC2)cc1 (stereo not given) | 0.493% (inactive)
18 | CCc1ccc(NC2Nc3cc(C)nn3S2)cc1 (stereo not given) | -0.183% (inactive)
19 | NC(=O)c1ncc(C(F)(F)F)cc1Oc1ccc(F)cc1 | 2.03% (inactive)
20 | O=[N+]([O-])c1cc(S(=O)(=O)N2CCCC2)ccc1NN=C1CCCC1 | -1.16% (inactive)
21 | CCS(=O)(=O)C1=NSC2=NC(=O)/C(=C\c3ccc(OS(=O)(=O)c4ccccc4)cc3)C(=N)N21 | -0.304% (inactive)
22 | Cc1nnsc1S(=O)(=O)Cc1ccccc1Cl | -0.082% (inactive)
23 | CCCCCCn1c(SCC(=O)c2ccccc2)nc2c1c(=O)[nH]c(=O)n2C | -3.65% (inactive)
24 | O=C(N/N=C/C=C/c1ccccc1)C1CC1(c1ccccc1)c1ccccc1 (stereo not given) | 1.87% (inactive)
25 | COc1ccc(C2C3=C(OC(C)=O)c4ccccc4C3=Nc3c2c(=O)n(C)c(=O)n3C)cc1 (stereo not given) | -1.29% (inactive)

Row | SMILES | inhibition
26 | CCS(=O)(=O)C1=NSC2=NC(=O)/C(=C\c3cc(C)n(-c4cccc(OC)c4)c3C)C(=N)N21 | -3.79% (inactive)
27 | O=C(NCCCn1ccnc1)c1cc(Br)c(Br)s1 | -1.2% (inactive)
28 | COc1cc(C)c(Cl)cc1S(=O)(=O)n1ccnc1 | -3.09% (inactive)
29 | CCCCNC(=O)CSc1nc2ccc(NC(=O)CSc3nnc(N)s3)cc2s1 | 75.7% (active)
30 | CC(/C=C/c1ccccc1)=N\NC(=O)C1CC1(C)c1ccccc1 (stereo not given) | 59.5% (active)
31 | CC(O)C(NS(=O)(=O)c1ccc(Cl)cc1)C(=O)OCc1cc([N+](=O)[O-])cc2c1OCOC2 (stereo not given) | -3.62% (inactive)
32 | COc1ccccc1NC(=O)Nc1nnc(Cc2ccc(F)cc2)s1 | 0.132% (inactive)
33 | CCn1c(SCC(=O)Nc2ccc3c(c2)OCCO3)nnc1-c1ccncc1 | -2.5% (inactive)
34 | NS(=O)(=O)c1cc(C(=O)OCC(=O)NNC(=O)c2ccccc2)ccc1Cl | 76% (active)
35 | C/C=C(/C)C(=O)OC1Cc2c(ccc3ccc(=O)oc23)OC1(C)C (stereo not given) | -4.35% (inactive)
36 | Cc1ccc(CCCOC(=O)C[N+]2(C)CCCC2)cc1 | 29.9% (inactive)
37 | COC(=O)C[n+]1cccc2ccccc21 | 67.3% (active)
38 | Cc1nn2c(c1-c1ccccc1)N=C(c1ccco1)CC2c1ccccc1 (stereo not given) | 0.496% (inactive)
39 | CCS(=O)(=O)c1ccc2c(c1)N(S(=O)(=O)c1ccccc1)CC(C(=O)O)O2 (stereo not given) | 1.33% (inactive)
40 | CCOc1ccc(C2C3=C(CCCC3=O)N(CC(=O)O)C3=C2C(=O)CCC3)cc1 | 5.98% (inactive)
41 | CC(CNC(=O)c1ccc(Br)o1)NC(=O)c1ccc(Br)o1 (stereo not given) | 2.21% (inactive)
42 | CC(C)Oc1ccc(C(CC(=O)N2CCOCC2)C(C)C)cc1 (stereo not given) | 2.91% (inactive)
43 | CC(C)c1c(O)nc(SCCOc2ccc(Cl)cc2)[nH]c1=O | -2.86% (inactive)
44 | CC(/C=C/c1ccco1)=N/NC(=O)C1COc2ccccc2O1 (stereo not given) | -6.53% (inactive)
45 | COc1ccccc1CNC(=O)C1CCN(S(C)(=O)=O)CC1 | 3.64% (inactive)
46 | Cc1ccccc1NC(=O)CN1C(=O)N/C(=C\c2cccn2-c2cccc(C(=O)O)c2)C1=O | 93.1% (inactive)
47 | O=C1c2oc3ccccc3c(=O)c2C(c2cccc(O)c2)N1c1ccccn1 (stereo not given) | 51.3% (active)
48 | N#Cc1c(NC(=O)c2ccc(N3CCOCC3)c([N+](=O)[O-])c2)sc2c1CCCC2 | 2.01% (inactive)
49 | O=C(Cn1cnc2ccccc2c1=O)Nc1cccc(S(=O)(=O)N2CCCCC2)c1 | 2.51% (inactive)
50 | Cc1nnc(N/N=C/c2ccccn2)[nH]c1=O | 42.1% (active)

Row | SMILES | inhibition
51 | CCN(C(=O)COc1cccnc1[N+](=O)[O-])C1CCS(=O)(=O)C1 (stereo not given) | 0.474% (inactive)
52 | CCN1C(=O)N[C@@H](CCc2ccccc2)C(C(=O)OC)=C1C | -3.29% (inactive)
53 | COc1ccc(Cl)cc1NC(=O)COC(=O)c1ccc(Br)o1 | -2.56% (inactive)
54 | CCN(CC)c1ccc([N+](=O)[O-])cc1C(=O)O | 3.17% (inactive)
55 | O=c1c2ccccc2c(-c2ccccc2)nn1-c1ccccn1 | 0.978% (inactive)
56 | Cc1ccc(NC(=O)COc2coc(CN3CCc4ccccc4C3)cc2=O)cc1Cl | -2.19% (inactive)
57 | CSc1nnc(-c2ccncc2)n1CCCN1CCCC1=O | 63% (active)
58 | CC(C)Cc1ccc(C(C)C(=N)N)cc1 (stereo not given) | 2.27% (inactive)
59 | CC(C)(C)C1CCC(C(=O)Nc2cccnc2)CC1 (stereo not given) | -2.44% (inactive)
60 | CC(=O)NNc1cc(=O)c2c(=O)n(C)c(=O)n(C)c2[nH]1 | 2.94% (inactive)
61 | CN(C)/C=C1\C=C(c2ccccc2)OC1=O | 0.636% (inactive)
62 | Cc1ccccc1C1=N/C(=C/c2cccnc2)C(=O)O1 | -1.12% (inactive)
63 | CCO[C@H]1OC(C(=O)N2CCN(Cc3ccccc3)CC2)=C[C@@H](c2cn(C(C)=O)c3ccccc23)[C@@H]1CCCO | -2.14% (inactive)
64 | S=C(Nc1cccnc1)Nc1ccccn1 | 63.4% (active)
65 | CC(C)CNC(=O)CC(c1ccccc1)c1c(O)ccc2ccccc12 (stereo not given) | -1.51% (inactive)
66 | COc1ccc(NC(=O)C(NC(C)=O)C(=O)NCc2ccccc2Cl)cc1 (stereo not given) | -1.84% (inactive)
67 | CN(CC(=O)Nc1ccc(F)c(F)c1F)C(=O)C1CC(=O)N(C2CCCC2)C1 (stereo not given) | 0.598% (inactive)
68 | Cc1cccc(OCC(=O)NCCNC(=O)c2cccnc2)c1 | -1.26% (inactive)
69 | COc1ccc(Br)cc1CN(C)C(=O)C1CC(=O)N(C2CCCC2)C1 (stereo not given) | 43.5% (active)
70 | Cc1ccc(C(=O)N/N=C\c2cc(Br)c(Br)o2)cn1 | 44.2% (active)
71 | CC(C)CCOc1ccc(C(=O)C[N+]2(C)CCOCC2)cc1 | 83.1% (active)
72 | O=C(CSc1nc2ccccc2c(=O)[nH]1)Nc1nc(-c2ccc(Br)cc2)cs1 | 44.5% (active)
73 | CC1(C)Oc2ccc3ccc(=O)oc3c2/C(=C/NCCO)C1=O | 55.6% (active)
74 | Cc1c(C)c2ccc(OCC(=O)N3CCN(c4cccc(Cl)c4)CC3)cc2oc1=O | 2.08% (inactive)
75 | CSc1ccccc1NC(=O)c1cnc2sc(C)cn2c1=O | 0.854% (inactive)
